Data on 34 compounds can be found in the supplement of paper PMC12024529.

Molecules are shown by their SMILES.

In the assay the test system is HEK293 WT BDD-FVIII-Gluc. Nature of the assay: secreted FVIII-Gluc luciferase Z-score vs DMSO control; higher = more FVIII-Gluc secretion. To be noted: 5 µM. As to the method:
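Natural plant-compound library (480 compounds, ST catalogue IDs) screened on HEK293 cells stably expressing WT BDD-FVIII-Gaussia luciferase fusion at 5 µM. Secreted Gluc activity in the medium is given as a Z-score relative to DMSO controls.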
`COc1cc2c(c(OC)c1OC)-c1ccc(OC)c(=O)cc1C(NC(C)=O)CC2` (centres undefined): the “secreted FVIII-Gluc luciferase Z-score” value was -6.65.
As for `C=C[C@H]1CN2CCC1C[C@@H]2[C@@H](O)c1ccnc2ccccc12` (some centres undefined), the “secreted FVIII-Gluc luciferase Z-score” value is -0.283.
The same measure for `CN(C)[C@@H]1C(=O)C(C(N)=O)=C(O)[C@@]2(O)C(=O)C3=C(O)c4c(O)cccc4[C@@](C)(O)[C@H]3C[C@@H]12`: 0.496; for `CC(C)[C@H]1C(=O)N2CCC[C@H]2[C@]2(O)OC(NC(=O)[C@@H]3C=C4c5cccc6[nH]cc(c56)C[C@H]4N(C)C3)(C(C)C)C(=O)N12` (some centres undefined): 0.939; for `COc1ccc2c3c([nH]c2c1)C(C)=NCC3`: -2.05.
In the case of `CC1=NCCc2c1[nH]c1cc(O)ccc21`, the “secreted FVIII-Gluc luciferase Z-score” value is -0.262.
The same measure for `COc1ccc(CC2c3cc(OC)c(OC)cc3CCN2C)cc1OC` (centres undefined): -1.36; for `COc1cc([C@@H]2c3cc4c(cc3[C@H](O)[C@H]3COC(=O)[C@H]23)OCO4)cc(OC)c1OC`: -3.94; for `CCCN1C[C@H](CSC)C[C@@H]2c3cccc4[nH]cc(c34)C[C@H]21`: 0.385.
With `CN1[C@@H]2CC[C@H]1CC(OC(=O)C(CO)c1ccccc1)C2` (some centres undefined), the “secreted FVIII-Gluc luciferase Z-score” value was -0.395.
As for `CC[C@H]1C2C[C@H]3[C@@H]4N(C)c5ccccc5[C@]45C[C@@H](C2[C@H]5O)N3[C@@H]1O` (some centres undefined), the “secreted FVIII-Gluc luciferase Z-score” value turned out to be 0.504.
With `COc1cc2c(cc1OC)-c1c(OC)c(OC)c(C=O)c3c1[C@H](C2)N(C)CC3`, the “secreted FVIII-Gluc luciferase Z-score” value turned out to be 0.0709.
Turning to `CCN1CC2(COC(=O)c3ccccc3N3C(=O)CC(C)C3=O)CC[C@H](OC)[C@@]34C5C[C@@H]6[C@@H](OC)C[C@@](O)(C5[C@H]6OC)[C@](O)([C@@H](OC)C23)[C@@H]14.[O-][Cl+3]([O-])([O-])O` (some centres undefined), the “secreted FVIII-Gluc luciferase Z-score” value came out at 0.461.
Take `Cc1ccc2[nH]c(CCN)cc2c1`: the “secreted FVIII-Gluc luciferase Z-score” value worked out at 1.37.
`C=C[C@H]1CN2CCC1C[C@@H]2C(O)c1ccnc2ccccc12` (some centres undefined): the “secreted FVIII-Gluc luciferase Z-score” value was 0.484.
For the compound `COc1cc2c(cc1O)-c1c(O)c(OC)cc3c1[C@H](C2)N(C)CC3`, the “secreted FVIII-Gluc luciferase Z-score” value is 0.6.
The same measure for `CN1CC[C@@]2(C)c3cc(O)ccc3N(C)[C@@H]12`: -0.624.
The same measure for `C=CCCN1C[C@@H]2C[C@@H](C1)c1cccc(=O)n1C2`: -0.00507.
For `CCCCc1ccc(C(=O)O)nc1`, the “secreted FVIII-Gluc luciferase Z-score” value stood at 0.032.
For the compound `COc1cccc2c1cc([N+](=O)[O-])c1c(C(=O)O)cc3c(c12)OCO3`, the “secreted FVIII-Gluc luciferase Z-score” value came out at 0.158.
`C[N+]1=Cc2cc3c(cc2CC1)OCO3`: the “secreted FVIII-Gluc luciferase Z-score” value amounted to 0.204.
For `COc1cc2c(cc1OC)-c1c(O)c(OC)cc3c1[C@H](C2)N(C)CC3`, the “secreted FVIII-Gluc luciferase Z-score” value was 0.65.
Consider `COc1ccc2c(c1O)-c1c(OC)c(OC)cc3c1[C@H](C2)N(C)CC3`, for which the “secreted FVIII-Gluc luciferase Z-score” value was determined as 0.32.
The same measure for `Oc1ccc(CC2NCCc3cc(O)c(O)cc32)cc1O` (centres undefined): 0.392; for `CN1CCc2cc3c(cc2[C@H]1[C@@H]1OC(=O)c2c1ccc1c2OCO1)OCO3`: 0.754.
In the case of `CCN1C[C@@]2(COC)C3[C@@H](OC)[C@H]4C1[C@@]3(C1C[C@@]3(O)[C@H](OC(=O)c5ccccc5)C1[C@]4(OC(C)=O)[C@@H](O)[C@@H]3OC)[C@@H](OC)C[C@H]2O` (some centres undefined) it was -0.523; in that of `COc1ccc2c(c1O)-c1c(OC)c(OC)cc3c1C(C2)N(C)CC3` (centres undefined), 0.615; in that of `CCC1CN2CCc3cc(OC)c(OC)cc3[C@@H]2C[C@@H]1C[C@H]1NCCc2cc(OC)c(OC)cc21` (some centres undefined), -3.94.
For `CC(=O)N1C[C@@H]2C[C@H](C1)c1cccc(=O)n1C2`, the “secreted FVIII-Gluc luciferase Z-score” value is -0.118.
Consider `C=C[C@H]1CN2CCC1CC2c1[nH]c2ccccc2c1CCO` (some centres undefined), for which the “secreted FVIII-Gluc luciferase Z-score” value was determined as 0.502.
Consider `CC(C)[C@@]1(NC(=O)[C@@H]2C[C@@H]3c4cccc5[nH]cc(c45)C[C@H]3N(C)C2)O[C@@]2(O)[C@@H]3CCCN3C(=O)[C@H](Cc3ccccc3)N2C1=O`, for which the “secreted FVIII-Gluc luciferase Z-score” value was -0.176.
For `NCC(O)c1cccc(O)c1` (centres undefined), the “secreted FVIII-Gluc luciferase Z-score” value amounted to 0.434.
As to `CC(C)C1(NC(=O)[C@@H]2C=C3c4cccc5[nH]cc(c45)C[C@H]3N(C)C2)O[C@@]2(O)[C@@H]3CCCN3C(=O)[C@H](Cc3ccccc3)N2C1=O` (some centres undefined), the “secreted FVIII-Gluc luciferase Z-score” value amounted to 1.35.
The same measure for `C=C1C/C(=C/C)C(=O)O[C@@H]2CCN3CC=C(COC(=O)[C@]1(C)O)[C@H]23`: 0.649.
